In the supplement of paper PMC3334620:
In all, about 33,000 sequences were measured (“E-score (-0.5 to 0.5)”: median about -0.0014, highest 2% from about 0.25 on). This is one part of a sample in which the highest values are shown more often than they occur.

These sequences were tested against T1, Cad1 (UniProt P24813) (assay: PBM E-score (8-mer binding enrichment) (E-score (-0.5 to 0.5)); higher = stronger / more preferred TF binding). Conditions: protein concentration: 100 nM; construct: GST-full length.
T1 sequence: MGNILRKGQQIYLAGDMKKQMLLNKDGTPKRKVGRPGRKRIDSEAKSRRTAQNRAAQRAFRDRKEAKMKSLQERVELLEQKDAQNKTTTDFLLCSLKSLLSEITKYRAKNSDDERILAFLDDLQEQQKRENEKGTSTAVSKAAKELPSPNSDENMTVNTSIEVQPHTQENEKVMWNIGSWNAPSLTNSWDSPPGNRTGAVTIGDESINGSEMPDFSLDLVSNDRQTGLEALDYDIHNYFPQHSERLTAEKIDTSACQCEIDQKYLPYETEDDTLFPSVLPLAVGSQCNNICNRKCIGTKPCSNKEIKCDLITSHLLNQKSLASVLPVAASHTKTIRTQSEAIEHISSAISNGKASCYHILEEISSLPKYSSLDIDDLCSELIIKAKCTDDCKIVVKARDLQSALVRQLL
In short: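 Full-length yeast transcription factors or their DNA-binding domains, GST-tagged and expressed with PURExpress, were applied at about 100-200 nM to universal all-10-mer Agilent arrays. These arrays had been made double-stranded by primer extension on fresh or once-stripped slides. Detection used fluorescent anti-GST, normalisation used masliner, and E-scores for ungapped eight-base words pooled with reverse complements came from the Universal PBM Analysis Suite.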

Going from TGAAAACA to AAAAGTAA, the “PBM E-score” value rises from 0.131 to 0.265.

Going from AAAAGTAT to CAAAGTAA, the “PBM E-score” value falls from 0.0548 to -0.00082.

Compared with GATAGTGA, CATTTTTC is lower in “PBM E-score” value: 0.157 for the first, 0.124 for the second.

First: ATGAAAAA
Second: ACGAAAAG
The “PBM E-score” value of the first is higher: 0.27 for the first, 0.0611 for the second.

Going from ACGAAAAC to ACGAAAAA, the “PBM E-score” value falls from 0.259 to -0.045.

First: ATGAAAAG
Second: ATGAAAAT
The “PBM E-score” value of the first is lower: 0.0321 for the first, 0.0649 for the second.

Compared with ACTTCACT, CACAAGCG is lower in “PBM E-score” value: -0.00075 for the first, -0.145 for the second.

First: ATATCCCA
Second: CGCTCCAA
The “PBM E-score” value of the first is higher: 0.0408 for the first, 0.0125 for the second.

Compared with ACGTTAAC, GCGTTAAC is higher in “PBM E-score” value: 0.102 for the first, 0.257 for the second.

Compared with CTGTTAAC, ATGTTAAC is lower in “PBM E-score” value: 0.258 for the first, 0.0833 for the second.

Going from CCGTTAAC to GTGTTAAC, the “PBM E-score” value rises from 0.0965 to 0.168.

Compared with TGGGAACA, CAGGTTTC is higher in “PBM E-score” value: -0.0827 for the first, 0.111 for the second.

First: ATGAACTA
Second: CCCTTTAA
The “PBM E-score” value of the first is higher: 0.0699 for the first, -0.135 for the second.

Compared with GTGTTTAA, GTAGATCA is lower in “PBM E-score” value: 0.233 for the first, 0.0116 for the second.

Compared with AGTGGTAC, GCCACAGC is lower in “PBM E-score” value: -0.103 for the first, -0.115 for the second.

First: CTGAGTAA
Second: GTGAGTAA
The “PBM E-score” value of the first is higher: 0.254 for the first, 0.129 for the second.

Compared with ATGAGTAC, CTGAGTAC is lower in “PBM E-score” value: 0.0206 for the first, -0.06 for the second.

Compared with ATGAGTAA, ATGAGTAG is lower in “PBM E-score” value: 0.286 for the first, 0.0743 for the second.

First: CCTAGTGA
Second: AGGGGTCA
The “PBM E-score” value of the first is higher: -0.171 for the first, -0.304 for the second.

First: CTCGGGGA
Second: GATCCGTA
The “PBM E-score” value of the first is higher: -0.0482 for the first, -0.0959 for the second.

Going from CTCGTAAG to ATCGTAAG, the “PBM E-score” value falls from 0.264 to -0.0168.

First: CTCGTAAC
Second: CAGAGACC
The “PBM E-score” value of the first is higher: 0.112 for the first, -0.145 for the second.

Going from ATGGTCGC to AGGTCTCG, the “PBM E-score” value falls from -0.127 to -0.2.

Going from CCAGAAGC to CTATCAAC, the “PBM E-score” value rises from -0.248 to 0.219.

Going from CTATCAAA to TTATCAAA, the “PBM E-score” value rises from 0.0734 to 0.3.

Going from GAATCAAC to CTATCAAG, the “PBM E-score” value falls from 0.264 to 0.0773.

Going from GTATCAAA to ATATCAAC, the “PBM E-score” value rises from 0.142 to 0.253.

First: GTATCAAC
Second: CAATCAAC
The “PBM E-score” value of the first is lower: -0.0681 for the first, 0.228 for the second.

Going from ATATCAAG to ATATCAGG, the “PBM E-score” value falls from 0.251 to 0.00611.

Going from GAATCAAA to TCAGCACA, the “PBM E-score” value rises from 0.0378 to 0.172.

Compared with TAGCGCCA, CCAGCTGA is higher in “PBM E-score” value: 0.0297 for the first, 0.155 for the second.

First: AGTCAGGG
Second: CGATTCTC
The “PBM E-score” value of the first is lower: -0.148 for the first, 0.0405 for the second.

Compared with ACATGGCC, CCGCGAAG is lower in “PBM E-score” value: 0.141 for the first, 0.12 for the second.

First: ACTGTCGA
Second: AAGGCTGA
The “PBM E-score” value of the first is higher: 0.0753 for the first, -0.00348 for the second.

First: CCAGTGCC
Second: AGTGCGAG
The “PBM E-score” value of the first is lower: -0.0306 for the first, -0.0178 for the second.

Going from ATATCAAA to AGATCAAT, the “PBM E-score” value falls from 0.0329 to -0.021.

Compared with ATATCAAT, AGACCTAT is lower in “PBM E-score” value: 0.253 for the first, 0.111 for the second.

Compared with ATCGATGA, GTTCCGCA is higher in “PBM E-score” value: 0.13 for the first, 0.252 for the second.

Going from CTTCCGCA to ATTCCGCA, the “PBM E-score” value falls from 0.0248 to -0.0887.

Compared with GACGGAGA, ATAGGTGA is lower in “PBM E-score” value: 0.038 for the first, -0.0537 for the second.

First: AAATCCAA
Second: CAATCGAA
The “PBM E-score” value of the first is higher: 0.115 for the first, 0.0916 for the second.

Compared with AAATCGAA, TAATCGAA is higher in “PBM E-score” value: -0.156 for the first, 0.35 for the second.

Compared with GAATCCAA, TAATCCAA is higher in “PBM E-score” value: -0.0184 for the first, 0.255 for the second.

Going from CGTTCGTC to AGTCTCAT, the “PBM E-score” value falls from 0.248 to -0.0485.

Compared with GCGCATCC, ATGAGGAC is higher in “PBM E-score” value: -0.0757 for the first, -0.0183 for the second.

Going from AGGGGCGC to ATTGTCAC, the “PBM E-score” value rises from -0.103 to 0.0726.

Going from ATTGTCCC to ATTGTCAA, the “PBM E-score” value rises from -0.0923 to 0.084.

Going from ATTGTCCG to ATTGTCCA, the “PBM E-score” value falls from 0.271 to 0.132.

Going from ATTGTCAG to ATCAGAAG, the “PBM E-score” value falls from 0.306 to -0.0366.

First: ATTTGGAG
Second: ACTCCACT
The “PBM E-score” value of the first is lower: -0.204 for the first, -0.0657 for the second.

Going from ACCCGGCG to CACGACAG, the “PBM E-score” value rises from -0.12 to 0.0344.

Going from CACTGTAA to GATACCCA, the “PBM E-score” value rises from 0.00669 to 0.122.

Going from TTACGCAA to ATACGCAA, the “PBM E-score” value falls from 0.268 to 0.119.

First: TCGCGTAA
Second: ATGCGCAC
The “PBM E-score” value of the first is higher: 0.19 for the first, 0.14 for the second.

First: ATGCGCAG
Second: CCGCGCAA
The “PBM E-score” value of the first is lower: -0.0137 for the first, 0.0795 for the second.

Compared with GCGCGCAA, GTACGCAA is lower in “PBM E-score” value: 0.303 for the first, 0.0953 for the second.

Compared with ACGCGTAA, GCGCGTAA is higher in “PBM E-score” value: 0.176 for the first, 0.293 for the second.

First: ATGCGCAT
Second: ACGCGCAA
The “PBM E-score” value of the first is higher: 0.334 for the first, 0.206 for the second.

Going from GCCTCAGC to CTTTCACA, the “PBM E-score” value rises from -0.0857 to 0.209.

Going from ACAGCATG to AACTTGGG, the “PBM E-score” value falls from -0.053 to -0.0849.

Compared with GGTTGGTA, TCGCGCAA is higher in “PBM E-score” value: 0.101 for the first, 0.27 for the second.

First: GCGCAGAA
Second: TGGCGCAA
The “PBM E-score” value of the first is higher: 0.262 for the first, -0.0637 for the second.

Compared with ATGCGCAA, GTGCGCAA is lower in “PBM E-score” value: 0.107 for the first, 0.0688 for the second.

Compared with TAGCGCAA, TTGCGCAA is higher in “PBM E-score” value: 0.207 for the first, 0.258 for the second.

First: TCGCAGAA
Second: CCGCAGAA
The “PBM E-score” value of the first is lower: -0.192 for the first, 0.179 for the second.

Going from ATACACTA to ATATCGTG, the “PBM E-score” value falls from 0.205 to 0.164.

Compared with ACACCGCC, AGGATCTA is lower in “PBM E-score” value: 0.0284 for the first, -0.266 for the second.

Going from ACGCATGG to ACGCATGC, the “PBM E-score” value rises from -0.215 to 0.283.

Going from ACGCATGA to CTGCTGAC, the “PBM E-score” value rises from 0.0155 to 0.275.

First: CAGCTGAG
Second: CTGCTGAA
The “PBM E-score” value of the first is higher: 0.0708 for the first, 0.0549 for the second.

First: ACGCTGAC
Second: CAGCTGAC
The “PBM E-score” value of the first is higher: 0.3 for the first, 0.182 for the second.

Going from CTGCTGTC to CAGCTGTC, the “PBM E-score” value rises from -0.0811 to 0.253.

Compared with ACGCTGAT, ACGCTGTC is lower in “PBM E-score” value: 0.166 for the first, -0.187 for the second.

Going from GGAAGAAA to CTAGTTGC, the “PBM E-score” value rises from -0.0518 to 0.0214.

Compared with GGACTTGA, ATACTCTG is higher in “PBM E-score” value: -0.232 for the first, 0.0457 for the second.

Going from ATCAGCAA to CTCAGCAC, the “PBM E-score” value falls from 0.122 to 0.0326.

First: CTCAGCAA
Second: GTCAGCAC
The “PBM E-score” value of the first is lower: 0.106 for the first, 0.261 for the second.

First: GTCAGCAA
Second: ATCAGCAC
The “PBM E-score” value of the first is higher: 0.295 for the first, 0.0147 for the second.

First: AGCTCCAC
Second: AACGTAGA
The “PBM E-score” value of the first is lower: -0.0867 for the first, 0.0503 for the second.

Going from CTTGCTAC to ACTGTAAT, the “PBM E-score” value rises from -0.0445 to 0.111.

First: CTGCCGCA
Second: ACGGGTCT
The “PBM E-score” value of the first is higher: -0.0367 for the first, -0.252 for the second.

Compared with AGCGATGG, TCTTAGCA is lower in “PBM E-score” value: -0.0366 for the first, -0.0984 for the second.

First: AACGACCT
Second: ATCAATCA
The “PBM E-score” value of the first is lower: -0.0376 for the first, 0.13 for the second.

Compared with TCGATTAA, ACGATTAA is lower in “PBM E-score” value: 0.301 for the first, 0.0443 for the second.

Going from CTGATTTA to ATGATTAA, the “PBM E-score” value rises from 0.0612 to 0.32.

First: CTGATTAA
Second: CTGATTTC
The “PBM E-score” value of the first is higher: 0.362 for the first, 0.182 for the second.

Compared with GCGATTAA, ATGATTAC is higher in “PBM E-score” value: 0.123 for the first, 0.192 for the second.

Going from GTGATTAA to ATGATTAG, the “PBM E-score” value falls from 0.228 to 0.094.

First: CTGATTAC
Second: ATGATTGA
The “PBM E-score” value of the first is higher: 0.334 for the first, 0.0737 for the second.
